Molecular target: PITX2 (Homo sapiens, UniProt Q99697 72-157)
Assay: PBM; 200 nM protein, PBS
Conditions: dsDNA, one strand shown

Row | Sequence | binding signal
1 | GCGCTTAA | 11.1 upbm affinity estimate (log intensity, higher = more binding, comparable within an allelic series)
2 | ACGTTCTG | 8.19 upbm affinity estimate (log intensity, higher = more binding, comparable within an allelic series)
3 | ATTAGGCC | 10 upbm affinity estimate (log intensity, higher = more binding, comparable within an allelic series)
4 | CATTATTC | 9.49 upbm affinity estimate (log intensity, higher = more binding, comparable within an allelic series)
5 | ACGTGTCC | 8.04 upbm affinity estimate (log intensity, higher = more binding, comparable within an allelic series)
6 | AAAGCCGA | 9.6 upbm affinity estimate (log intensity, higher = more binding, comparable within an allelic series)
7 | GGCTTAAA | 12.3 upbm affinity estimate (log intensity, higher = more binding, comparable within an allelic series)
8 | AGATCCGG | 9.62 upbm affinity estimate (log intensity, higher = more binding, comparable within an allelic series)
9 | GACGGTGA | 8.15 upbm affinity estimate (log intensity, higher = more binding, comparable within an allelic series)
10 | GCGTACCC | 8.02 upbm affinity estimate (log intensity, higher = more binding, comparable within an allelic series)
11 | ACTGTCAG | 7.86 upbm affinity estimate (log intensity, higher = more binding, comparable within an allelic series)
12 | AGCGATGC | 7.81 upbm affinity estimate (log intensity, higher = more binding, comparable within an allelic series)
13 | TGACGCAA | 8.04 upbm affinity estimate (log intensity, higher = more binding, comparable within an allelic series)
14 | CGTTGTCA | 8.02 upbm affinity estimate (log intensity, higher = more binding, comparable within an allelic series)
15 | AGATTTAT | 11 upbm affinity estimate (log intensity, higher = more binding, comparable within an allelic series)
16 | CACTCGCA | 8.08 upbm affinity estimate (log intensity, higher = more binding, comparable within an allelic series)
17 | AGTGCCTC | 7.74 upbm affinity estimate (log intensity, higher = more binding, comparable within an allelic series)
18 | GAGAGGCC | 7.88 upbm affinity estimate (log intensity, higher = more binding, comparable within an allelic series)
19 | AAGCCCTA | 10.4 upbm affinity estimate (log intensity, higher = more binding, comparable within an allelic series)
20 | CAACGGGC | 7.95 upbm affinity estimate (log intensity, higher = more binding, comparable within an allelic series)

Row | Sequence | binding signal
21 | GGATACTA | 9.25 upbm affinity estimate (log intensity, higher = more binding, comparable within an allelic series)
22 | GAAGGTCA | 7.87 upbm affinity estimate (log intensity, higher = more binding, comparable within an allelic series)
23 | ACGCCGAG | 8 upbm affinity estimate (log intensity, higher = more binding, comparable within an allelic series)
24 | GGAGGAAC | 8.06 upbm affinity estimate (log intensity, higher = more binding, comparable within an allelic series)
25 | CCATTCAC | 8.31 upbm affinity estimate (log intensity, higher = more binding, comparable within an allelic series)
26 | GCTCCACC | 7.66 upbm affinity estimate (log intensity, higher = more binding, comparable within an allelic series)
27 | ATATAAAG | 9.37 upbm affinity estimate (log intensity, higher = more binding, comparable within an allelic series)
28 | CGGTGATA | 9.92 upbm affinity estimate (log intensity, higher = more binding, comparable within an allelic series)
29 | GAACACGA | 8.02 upbm affinity estimate (log intensity, higher = more binding, comparable within an allelic series)
30 | ATTATCAC | 10.2 upbm affinity estimate (log intensity, higher = more binding, comparable within an allelic series)
31 | CCGTACCC | 7.91 upbm affinity estimate (log intensity, higher = more binding, comparable within an allelic series)
32 | GACAACGC | 7.92 upbm affinity estimate (log intensity, higher = more binding, comparable within an allelic series)
33 | ACCACCGT | 8.12 upbm affinity estimate (log intensity, higher = more binding, comparable within an allelic series)
34 | TATTAGCA | 10.1 upbm affinity estimate (log intensity, higher = more binding, comparable within an allelic series)
35 | CGGGCACA | 8 upbm affinity estimate (log intensity, higher = more binding, comparable within an allelic series)
36 | AACGAGGC | 7.79 upbm affinity estimate (log intensity, higher = more binding, comparable within an allelic series)
37 | AAGCTGAA | 9.66 upbm affinity estimate (log intensity, higher = more binding, comparable within an allelic series)
38 | GGATCCTA | 9.17 upbm affinity estimate (log intensity, higher = more binding, comparable within an allelic series)
39 | ACAATCCC | 10.3 upbm affinity estimate (log intensity, higher = more binding, comparable within an allelic series)
40 | AAGGGATT | 11.6 upbm affinity estimate (log intensity, higher = more binding, comparable within an allelic series)
